D3 antag – qHTS of D3 Dopamine Receptor Antagonist: qHTS; D(3) dopamine receptor (Homo sapiens), P35462; D3R cells, DiscoveRx beta-arrestin luminescence, antagonist mode; hits give low values; max response, negative = inhibition, %; 360,000 compounds, 2.5% hits; AID 652054, 2013; in the data active = max response below about -50%; inconclusive = no clear call, values can overlap the other calls; also: % is scaled to controls: 0 for no effect and ±100 for the full control effect
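Cells expressing the human receptor were seeded at 1500 cells/well, incubated overnight at 37 degrees C in 5% CO2, then exposed to library compounds with dopamine controls for 90 minutes at 37 degrees C before luminescent detection.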
GLP-1R agonist – qHTS of GLP-1 Receptor Agonists; Glucagon-like peptide 1 receptor (Homo sapiens), P43220; HEK293 GLP-1R CRE-luciferase, luminescence, 4-6 h; cells express a hypersensitive GLP-1R form; Potency, µM (top dose mostly 45.6 µM), for inactives: at the top dose activation, usual class: activators; 380,000 compounds, 0.007% hits; also: potency is read from the fitted curve at half-maximal effect; % of control where 0% means no effect
GLP-1R inv ag – qHTS of GLP-1 Receptor Inverse Agonists (Inhibition Mode); 410,000 compounds, 1.6% hits; Potency, µM (doses to about 38.3 µM), for inactives: at the highest dose activity change, negative = inhibition, most hits filed as inhibitors; Glucagon-like peptide 1 receptor (Homo sapiens), P43220; HEK293 GLP-1R CRE-luciferase, luminescence, 24 h; GLP-1R form is constitutively active; also: potency is read from the fitted curve at half-maximal effect; % is scaled to controls: 0 for no effect and ±100 for the full control effect; nearly all actives have a fitted effect of over 55% in size
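Inverse agonism was detected as reduced cAMP-driven luciferase luminescence after 24 h compound treatment. The cells were HEK293 clones expressing constitutively active human GLP-1R with the reporter. Reporter-only and GPR119 cell lines served as counterscreen controls.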
ClpP mod – qHTS Assay for Activators of ClpP | ATP-dependent Clp protease proteolytic subunit (Bacillus subtilis (strain 168)), P80244 | purified B. subtilis ClpP, FRET peptide cleavage, 20 min | Potency, µM (top dose mostly 57.5 µM), inactives show at the highest dose activity change, negative = active | 340,000 compounds, 1.9% hits | AID 651965, 2013; active = well fitted falling curve with a large enough effect; inconclusive = small, poorly fitted or top-dose-only effect; inactive = no such curve, though single readings can be large or run the other way; also: potency is read from the fitted curve at half-maximal effect; the source files actives as falling curves though it sought activators and does not explain the sign; nearly all actives have a fitted effect of over 65% in size
Target sequence (P80244 whole entry, looked up): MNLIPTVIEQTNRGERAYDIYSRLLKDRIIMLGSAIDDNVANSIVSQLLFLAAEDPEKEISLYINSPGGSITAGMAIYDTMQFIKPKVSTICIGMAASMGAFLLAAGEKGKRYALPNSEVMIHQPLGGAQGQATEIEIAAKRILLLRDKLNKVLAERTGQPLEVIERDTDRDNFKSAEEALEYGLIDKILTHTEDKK
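FRET quenching reversal measured ClpP activation: 10 microg/mL B. subtilis ClpP at pH 8 with the FRET-FV decapeptide, read at 430 nm after 320 nm excitation. The 20-min minus 0-min signal was scaled between DMSO/no-enzyme wells and ADEP (5.8 microM final).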
HEK293 tox – qHTS of GLP-1 Receptor Inverse Agonists: Cytotox Screen; 410,000 compounds, 0.13% hits; Potency, µM (titrated, usually from 38.3 µM), without a hit: at the top dose activity change, negative = inhibition, hits mostly inhibitors; HEK293 cAMP-luciferase reporter cells, luminescence, 24 h; AID 624418, 2012;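 also: loss of luciferase light is scored as toxicity; potency is read from the fitted curve at half-maximal effect; % is scaled to controls: 0 for no effect and ±100 for the full control effect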
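Compound-treated cells are incubated 24 hr at 37 deg C under 5% CO2 after a 12 hour attachment period, then luciferase detection reagent is added and luminescence is measured following 12 min at room temperature; lowered signal indicates toxicity.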
DRD3 agonist – qHTS of D3 Dopamine Receptor Agonist: qHTS; D(3) dopamine receptor (Homo sapiens), P35462; D3R DiscoveRx beta-arrestin cells, luminescence, 90 min; 410,000 compounds, 0.58% hits; max activation, %; AID 652048, 2013; in the data active = max activation above about 30%; also: 0% is about no effect
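Agonist mode: compounds and dopamine controls were applied to plated cells for 90 min at 37 degrees C after an overnight attachment at 1500 cells/well. Luminescent read-out followed 30 - 60 minutes at room temperature with DiscoveRx detection reagent.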
* hit, by the source's call; ? = inconclusive; / = no result shown. Sampled rows, rich in hits. Any-hit rate of the full collection: about 5.7%. Unless noted, calls follow the shape of the dose curve; as a rule, active = well fitted curve in the direction sought with a large enough effect; inconclusive = small, poorly fitted or top-dose-only effect, or another doubt; inactive = no such curve, though single readings can be large; an effect the other way counts as inactive or inconclusive.

SMILES	D3 antag	GLP-1R agonist	GLP-1R inv ag	ClpP mod	HEK293 tox	DRD3 agonist
O=C(/C=C/[C@H]1O[C@@H](n2ccc(=O)[nH]c2=O)[C@H](O)[C@@H]1O)N1CCN(Cc2ccc(F)cc2)CC1	13	-6%	19%	1%	0%	-3
CCOC(=O)c1sc2nc(N3CCOCC3)c3c(c2c1N)CCC3	28	?	53%	97%	3%	0
CN(C)C1CN(Cc2cn(Cc3ccc(Cl)cc3)nn2)S(=O)(=O)C1 (configuration not stated)	-18	-1%	11%	-2%	-13%	-7
CC(=O)c1cc(C#N)c(Oc2ccc(Cl)cc2Cl)nc1C	-56*	-1%	0%	-2%	6%	3
COc1ccc2nc(C)cc(C(=O)O)c2c1	-30	-5%	8%	8.9µM*	5%	-1
O=C1CCC[C@@H]2[C@@H](Cc3ccccc3)[C@@H](Nc3ccccc3)C[C@@H]3CCN1[C@@H]32	/	/	/	2%	/	/
CN1CCCN(C(c2ccccc2)c2ccc(Cl)cc2)CC1 (configuration not stated)	-113*	21%	?	3%	?	-85
COc1ccc(C(=O)N2CCCCC2CCN2CCCCC2)cc1 (configuration not stated)	/	/	6%	-1%	0%	-3
CC1(C)CN(c2ccccc2)N(C(=O)c2ccc(C#N)cc2)C1=O	-17	-3%	3.2µM*	1%	-18%	-6
CC(=O)Nc1ccc(S(=O)(=O)N2CCC(c3nc4ccc(C)cc4[nH]3)CC2)cc1	-92*	-5%	-1%	1%	7%	-1
COc1cccc(CNS(=O)(=O)c2cn(C)cn2)c1	2	4%	-3%	14µM*	10%	2
O[C@H]1CN(Cc2cccs2)[C@@H](c2ccccc2)C[C@@H]1n1cc(-c2ccc(F)cc2)nn1	12	-5%	10µM*	-2%	-11%	1
CN(C)CCN(C(=O)c1ccc2ccccc2c1)c1nc2ccc(F)cc2s1	1	-1%	-16%	-3%	-17%	-4
CCN1CCC[C@H]1CNC(=O)c1cc(S(N)(=O)=O)ccc1OC	/	-6%	/	/	/	/
COCCNCCOCCOc1ccc(Cl)c(C)c1	-52*	-1%	?	-1%	13%	-20
Cc1ccc(NC(=O)CN2CCc3ccccc3C2)cc1F	-85*	12%	-23%	/	0%	-36
CCOC(=O)N(C)C[C@@H]1OCc2cnnn2CCCC(=O)N([C@H](C)CO)C[C@H]1C	15	-3%	10%	0%	4%	5
COC(=O)C1=C(C)N(Cc2ccccc2)C(=NCCc2ccccn2)N[C@H]1c1cccc(C(F)(F)F)c1	-20	5%	?	-4%	?	-23
CC(=O)c1cc2c(cc1C)CCCC2(C)C	7	2%	-7%	/	1%	-8
O=C1Nc2ccc(Cl)cc2C(=O)C1(F)c1ccccc1 (configuration not stated)	18	-16%	?	0%	-11%	37*
Cc1ccc(CNC(=O)c2cn(C3CCCCC3)c(=O)c3c2c2ccccc2n3C)o1	-75*	1%	-16%	?	-2%	-2
Cc1c(CCC(=O)N2CCC(C(=O)O)(c3ccccc3)CC2)c(=O)oc2cc3oc4c(c3cc12)CCCC4	-25	-5%	29%	4%	1%	-4
C=CCN(C/C(=N\O)c1sc(C(=O)OCC)nc1C)c1cccc(Br)c1	4	2%	?	0%	?	63*
O=C(CCN1CCc2ccccc2C1)Nc1ccccc1F	-78*	3%	-15%	-2%	0%	0

Screening results: PubChem BioAssay, National Center for Advancing Translational Sciences (NCATS)
